Activity calls are given as the source filed them. Unless noted, how the calls were made is not given here.

The subject of experiment [1] is XIP peptide (Xip251-270) binding. The experiment can be described thus: small-molecule binders of XIP peptide, primary screen, biochemical, small-molecule microarray, fluorescence 635/667 nm, 0.1 µg/mL protein (AID 1182). The settings on record: fluorescent protein binding, 635 nm, higher = more signal, called active from +8 up or from −8 down.
The subject of a further experiment is XIP peptide (Xip251-270). The experiment in a line: small-molecule binders of XIP peptide, primary screen, biochemical, small-molecule microarray, fluorescence 635/667 nm, 0.5 µg/mL protein (AID 1183). The settings on record: small-molecule microarray binding, fluorescence 635 nm; higher = more signal.
Experiment [2] can be described thus: Plasmodium falciparum growth inhibition, primary screen, strain 3D7, DAPI fluorescence, 100 nL (AID 1184).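 Further: parasites grown inside human red blood cells in medium with human serum.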 The settings on record: P. falciparum 3D7 growth, 3 d, higher = more signal.
Experiment [3] concerns the target Homeobox protein Hox-A13 (Mus musculus) (UniProt Q62424). The experiment in a line: inhibitors of HoxA13-DNA binding, primary screen, biochemical, fluorescence polarization, labeled oligonucleotide (AID 1185). The settings on record: 15 min, higher = more signal, called active from +8 up or from −8 down. A general note: Polarisation of emitted light reports the rotation of a fluorescent probe.

The nature of experiment [4]: inhibitors of hydroxyurea-induced Chk1 phosphorylation, primary screen, imaging, HeLa, phospho-Chk1 antibody, percent positive cells (AID 1186). The settings on record: hydroxyurea-induced phospho-Chk1 immunofluorescence imaging, higher = more signal.
The nature of experiment [5]: inhibitors of hydroxyurea-induced Chk1 phosphorylation, primary screen, imaging, HeLa, phospho-Chk1 nuclear intensity (AID 1187). The settings on record: hydroxyurea-induced phospho-Chk1 immunofluorescence imaging, higher = more signal.

Homeobox protein Hox-A13 (Mus musculus), sequence (Q62424 whole entry, looked up): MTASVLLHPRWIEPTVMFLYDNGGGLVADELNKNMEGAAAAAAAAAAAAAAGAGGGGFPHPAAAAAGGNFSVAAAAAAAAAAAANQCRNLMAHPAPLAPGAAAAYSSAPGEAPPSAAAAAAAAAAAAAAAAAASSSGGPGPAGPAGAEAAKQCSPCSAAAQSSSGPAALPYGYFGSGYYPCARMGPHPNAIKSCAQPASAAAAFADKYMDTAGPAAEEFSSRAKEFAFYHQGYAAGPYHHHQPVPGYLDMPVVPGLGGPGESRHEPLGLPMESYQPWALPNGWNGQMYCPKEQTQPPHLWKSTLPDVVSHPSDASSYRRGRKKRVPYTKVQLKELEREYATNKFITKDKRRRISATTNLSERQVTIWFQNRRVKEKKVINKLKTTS

`COC(=O)[C@]1(CCC(=O)OC(C)(C)C)N=C(c2ccc(OCCCO)cc2)O[C@@H]1c1ccccc1`: the composite z-score in experiment [1] was 1.87 (inactive); in the experiment with XIP peptide (Xip251-270), 0.761. Further, the z-score in experiment [2] was -2.31; in experiment [3], -4.4 (inactive); in experiment [4], -0.621 (inactive); in experiment [5] it was -0.545 (inactive).

Consider `CN(C)CCCCNC(=O)[C@@H]1C[C@@H]2C(=O)N[C@@H](CCCCN)C(=O)N2[C@@H]1c1ccc(O)cc1`, for which the composite z-score is 1.09 (inactive) in experiment [1] and 0.881 with XIP peptide (Xip251-270). For the same compound, the z-score was -1.8 in experiment [2], 1.46 (inactive) in experiment [3], 0.128 (inactive) in experiment [4] and -0.115 (inactive) in experiment [5].

For `COCC(=C=CC[C@H](O)c1cccc(OCCO)c1)C[C@H](O)c1cc(Cl)cc(Cl)c1O`, the composite z-score in experiment [1] was 0.378 (inactive); in the experiment with XIP peptide (Xip251-270) it was 0.825. For the same compound, the z-score in experiment [2] is -0.366; in experiment [3] it was -4.71 (inactive); in experiment [4], 0.144 (inactive); in experiment [5] it was 0.532 (inactive).

As to `CC=CC(O)C1C=CC2C(=O)N(C)C(=O)C2N1N(c1ccccc1)c1ccccc1` (stereo not drawn), the figures for the composite z-score (in experiment [1]; in the experiment on XIP peptide (Xip251-270)) were 0.212 (inactive) and 0.414, respectively. For the same compound, the z-score in experiment [2] was 0.0212; in experiment [3], -0.125 (inactive); in experiment [4] it was 0.341 (inactive); in experiment [5], 0.365 (inactive).

Consider `COc1ccc([Si](C)(C)[C@H]2[C@H](CCn3cc([C@H](O)c4ccccc4)nn3)O[C@@]3(C(=O)N(C)c4ccccc43)[C@@H]2C)cc1`, for which the composite z-score in experiment [1] was 0.014 (inactive); in the experiment with XIP peptide (Xip251-270), -0.325. Moreover, the z-score in experiment [2] was -1.52; in experiment [3], -6.41 (inactive); in experiment [4], -0.179 (inactive); in experiment [5], 0.36 (inactive).

As for `CN1C(=O)C2C=CC(C(O)c3ccc(F)cc3)N(N(c3ccccc3)c3ccccc3)C2C1=O` (stereo not drawn), the composite z-score in experiment [1] was -0.0116 (inactive); with XIP peptide (Xip251-270) it was -0.0807. Moreover, the z-score in experiment [2] was 0.988; in experiment [3], -3.45 (inactive); in experiment [4], 1.17 (inactive); in experiment [5], 0.568 (inactive).

As to `COC(=O)[C@@]1(Cc2ccc(OC)cc2)[C@H]2c3cc(C(=O)N4CCCC4)n(CCCNc4ncc(C(F)(F)F)cc4Cl)c3C[C@H]2CN1C(=O)c1ccccc1`, the composite z-score in experiment [1] was -0.546 (inactive); in the experiment on XIP peptide (Xip251-270) it was 0.736. Besides, the z-score in experiment [2] is -1.41; in experiment [3] it was -4.1 (inactive); in experiment [4], 0.259 (inactive); in experiment [5], -0.101 (inactive).

Take `COc1ccc(CCNC(=O)[C@@]2(C)c3ccccc3C(=O)N(c3ccc(C)cn3)[C@H]2c2ccc(CO)cc2)cc1`: the values for the composite z-score (in experiment [1]; in the experiment with XIP peptide (Xip251-270)) were 1.66 (inactive) and 0.639, respectively. Besides, the z-score is 1.36 in experiment [2], -1.58 (inactive) in experiment [3], 0.366 (inactive) in experiment [4] and 0.822 (inactive) in experiment [5].

On to `COC(=O)[C@@]1(Cc2ccccc2)[C@H]2c3cc(C(=O)N4CCCC4)n(Cc4ccc(O)c(OC)c4)c3C[C@H]2CN1C(=O)c1ccccc1`, for which the composite z-score in experiment [1] was 0.469 (inactive); in the experiment on XIP peptide (Xip251-270) it was -0.333. Further, the z-score in experiment [2] is -1.32; in experiment [3], -4.6 (inactive); in experiment [4] it was 1.13 (inactive); in experiment [5], 0.678 (inactive).

Consider `C=CCC(OC(C)=O)[C@@H]1[C@@H](N(Cc2ccc(-c3cccc(C(F)(F)F)c3)o2)C(=O)Cc2ccc(OC)cc2)c2cc(OCCCO)ccc2N1C(=O)c1ccc2ccccc2c1` (stereo partly drawn), for which the composite z-score in experiment [1] is 0.397 (inactive); with XIP peptide (Xip251-270), 0.0642. In addition, the z-score in experiment [2] is -2.16; in experiment [3], -2.43 (inactive); in experiment [4], 0.171 (inactive); in experiment [5], 0.284 (inactive).

Turning to `C=CCN1C(=O)[C@]2(Cc3ccccc3)N=C(c3ccc(OCCCO)cc3)O[C@@H]2c2ccccc21`, the composite z-score in experiment [1] was 0.7 (inactive); with XIP peptide (Xip251-270) it was 0.812. Further, the z-score in experiment [2] was -2.1; in experiment [3], -1.6 (inactive); in experiment [4], -0.535 (inactive); in experiment [5], -0.461 (inactive).

As to `CCCCC(=C=CC[C@@H](O)c1ccc(CO)o1)CCO`, the composite z-score in experiment [1] was 0.54 (inactive); in the experiment with XIP peptide (Xip251-270) it was 0.218. Besides, the z-score in experiment [2] was 0.0728; in experiment [3] it was -4.16 (inactive); in experiment [4] it was -0.364 (inactive); in experiment [5], -0.13 (inactive).

Turning to `CCOc1ccc(N2C(=O)CSC2c2cccc([N+](=O)[O-])c2)cc1` (stereo not drawn), the composite z-score was 0.115 (inactive) in experiment [1] and 0.193 in the experiment on XIP peptide (Xip251-270). The z-score is 0.268 in experiment [2], -0.0449 (inactive) in experiment [3], -0.139 (inactive) in experiment [4] and -0.0398 (inactive) in experiment [5].

On to `CCCC=C(CCC)[C@@H](NS(=O)(=O)c1ccc(Cl)cc1)c1ccc(C(=O)OC)cc1`, for which the composite z-score was -0.126 (inactive) in experiment [1] and 0.536 with XIP peptide (Xip251-270). Moreover, the z-score is 0.198 in experiment [2], -1.43 (inactive) in experiment [3], 0.47 (inactive) in experiment [4] and 0.175 (inactive) in experiment [5].

As for `C=CCNC(=O)[C@@H]1[C@H]2C(=O)O[C@H](c3ccccc3)[C@H](c3ccccc3)N2[C@H](c2ccc(OCCO)cc2)[C@@]12C(=O)N(C(=O)OCCOC)c1ccc(C#CCNC(N)=O)cc12`, the composite z-score in experiment [1] is -0.121 (inactive); in the experiment with XIP peptide (Xip251-270), 0.842. Also, the z-score was -1.29 in experiment [2], -1.4 (inactive) in experiment [3], 0.111 (inactive) in experiment [4] and 0.487 (inactive) in experiment [5].

Regarding `CCCCCCCCCCC(O)C1C=CC2C(=O)NC(=O)C2N1Nc1ccc(Cl)cc1Cl` (stereo not drawn), the figures for the composite z-score (in experiment [1]; in the experiment on XIP peptide (Xip251-270)) were 3.34 (inactive) and -0.333, respectively. For the same compound, the z-score in experiment [2] was -0.642; in experiment [3] it was -0.739 (inactive); in experiment [4], 0.387 (inactive); in experiment [5] it was 0.006 (inactive).

For `C#CCN(C/C=C/c1ccccc1)[C@H](CO)c1ccccc1`, the composite z-score in experiment [1] was -0.333 (inactive); with XIP peptide (Xip251-270), -0.384. In addition, the z-score was -0.213 in experiment [2], -6.53 (inactive) in experiment [3], -0.209 (inactive) in experiment [4] and -0.753 (inactive) in experiment [5].

With `O=c1cccc(-c2ccccc2Cl)o1`, the composite z-score was -0.143 (inactive) in experiment [1] and -0.231 in the experiment with XIP peptide (Xip251-270). Also, the z-score was 0.382 in experiment [2], -0.226 (inactive) in experiment [3], 0.266 (inactive) in experiment [4] and -0.26 (inactive) in experiment [5].

The values above are taken from PubChem BioAssay.
